{
  "source": "the supplement of paper PMC10849652",
  "note": "The full data set covers some 7,900 targets. This sample favours those with a hit. About 0.6% of all pairs of compound and target were hits.",
  "data": [
    {"compound": "Cc1cn(-c2cc(NC(=O)c3ccc(C)c(Nc4nccc(-c5cccnc5)n4)c3)cc(C(F)(F)F)c2)cn1 [nilotinib]", "assay": "log2 fold change, soluble protein after heating vs DMSO (PISA); higher = thermal stabilisation; K562 cells, 10 uM, 30 min; active = over 0.2 and 3.5 SD of the protein, either way, in both replicates (recomputed)", "method_in_brief": "(§1)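 K562 cells at 2×10^6 cells/mL were treated with 10 μM compound for 30 min. Aliquots were heated for 3 min across 48°C-58°C, pooled, and extracted in PBS with 0.5% NP-40 at 4°C; soluble protein was the supernatant after 21,000xg for 90 min. Soluble protein was quantified by TMTpro 16plex LC-MS/MS with channel sums equalised, and reported as log2 fold change in thermal stability against DMSO controls, with values from duplicates.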", "values": [
      {"target": "TRIM44 (UniProt Q96DX7)", "log2 fold change": "-0.024 (inactive)"},
      {"target": "TRIM23 (UniProt P36406)", "sequence (P36406 whole entry, looked up)": "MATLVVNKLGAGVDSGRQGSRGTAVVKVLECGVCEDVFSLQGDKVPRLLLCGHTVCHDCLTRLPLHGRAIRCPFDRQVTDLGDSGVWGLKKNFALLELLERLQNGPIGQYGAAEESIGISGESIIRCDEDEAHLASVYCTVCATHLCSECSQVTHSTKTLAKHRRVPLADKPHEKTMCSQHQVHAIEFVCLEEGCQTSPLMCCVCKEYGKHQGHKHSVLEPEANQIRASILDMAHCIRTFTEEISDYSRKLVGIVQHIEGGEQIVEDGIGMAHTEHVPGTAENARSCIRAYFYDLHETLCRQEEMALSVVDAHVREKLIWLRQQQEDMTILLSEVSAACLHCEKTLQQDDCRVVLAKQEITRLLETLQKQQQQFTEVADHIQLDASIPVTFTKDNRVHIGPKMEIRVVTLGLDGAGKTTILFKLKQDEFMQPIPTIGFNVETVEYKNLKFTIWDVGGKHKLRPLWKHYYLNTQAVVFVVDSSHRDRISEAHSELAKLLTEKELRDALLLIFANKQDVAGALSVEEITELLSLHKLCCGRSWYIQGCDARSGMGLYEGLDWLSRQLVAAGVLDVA", "log2 fold change": "-0.091 (inactive)"},
      {"target": "VPS28 (UniProt Q9UK41)", "log2 fold change": "-0.153 (inactive)"},
      {"target": "UBE2D1 (UniProt P51668)", "log2 fold change": "-0.002 (inactive)"},
      {"target": "TMEM268 isoform 3 (UniProt Q5VZI3)", "sequence (Q5VZI3 whole entry, looked up)": "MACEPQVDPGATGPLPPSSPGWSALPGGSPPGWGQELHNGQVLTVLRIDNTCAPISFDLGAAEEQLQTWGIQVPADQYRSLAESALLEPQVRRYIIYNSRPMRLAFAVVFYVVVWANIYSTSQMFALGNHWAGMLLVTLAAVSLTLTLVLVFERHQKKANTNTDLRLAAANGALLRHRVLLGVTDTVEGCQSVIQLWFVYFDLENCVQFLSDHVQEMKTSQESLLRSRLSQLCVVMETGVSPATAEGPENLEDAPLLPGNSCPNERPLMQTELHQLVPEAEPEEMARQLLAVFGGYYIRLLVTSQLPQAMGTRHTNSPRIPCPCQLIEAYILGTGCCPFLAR", "log2 fold change": "0.008 (inactive)"},
      {"target": "WASHC2A (UniProt Q641Q2)", "log2 fold change": "0.002 (inactive)"},
      {"target": "TMEM179B (UniProt Q7Z7N9)", "sequence (Q7Z7N9 whole entry, looked up)": "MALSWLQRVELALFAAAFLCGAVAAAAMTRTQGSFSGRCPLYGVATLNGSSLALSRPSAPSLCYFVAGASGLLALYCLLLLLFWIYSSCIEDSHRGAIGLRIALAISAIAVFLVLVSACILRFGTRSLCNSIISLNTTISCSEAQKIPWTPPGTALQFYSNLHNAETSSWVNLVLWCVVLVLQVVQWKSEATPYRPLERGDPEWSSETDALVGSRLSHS", "log2 fold change": "0.046 (inactive)"},
      {"target": "UBE4B isoform 4 (UniProt O95155)", "log2 fold change": "-0.051 (inactive)"},
      {"target": "TRAPPC6B (UniProt Q86SZ2)", "log2 fold change": "-0.008 (inactive)"},
      {"target": "TMEM9B (UniProt Q9NQ34)", "log2 fold change": "0.005 (inactive)"},
      {"target": "TSPAN13 (UniProt O95857)", "log2 fold change": "0.056 (inactive)"},
      {"target": "TMEM8A (UniProt Q9HCN3)", "sequence (Q9HCN3 whole entry, looked up)": "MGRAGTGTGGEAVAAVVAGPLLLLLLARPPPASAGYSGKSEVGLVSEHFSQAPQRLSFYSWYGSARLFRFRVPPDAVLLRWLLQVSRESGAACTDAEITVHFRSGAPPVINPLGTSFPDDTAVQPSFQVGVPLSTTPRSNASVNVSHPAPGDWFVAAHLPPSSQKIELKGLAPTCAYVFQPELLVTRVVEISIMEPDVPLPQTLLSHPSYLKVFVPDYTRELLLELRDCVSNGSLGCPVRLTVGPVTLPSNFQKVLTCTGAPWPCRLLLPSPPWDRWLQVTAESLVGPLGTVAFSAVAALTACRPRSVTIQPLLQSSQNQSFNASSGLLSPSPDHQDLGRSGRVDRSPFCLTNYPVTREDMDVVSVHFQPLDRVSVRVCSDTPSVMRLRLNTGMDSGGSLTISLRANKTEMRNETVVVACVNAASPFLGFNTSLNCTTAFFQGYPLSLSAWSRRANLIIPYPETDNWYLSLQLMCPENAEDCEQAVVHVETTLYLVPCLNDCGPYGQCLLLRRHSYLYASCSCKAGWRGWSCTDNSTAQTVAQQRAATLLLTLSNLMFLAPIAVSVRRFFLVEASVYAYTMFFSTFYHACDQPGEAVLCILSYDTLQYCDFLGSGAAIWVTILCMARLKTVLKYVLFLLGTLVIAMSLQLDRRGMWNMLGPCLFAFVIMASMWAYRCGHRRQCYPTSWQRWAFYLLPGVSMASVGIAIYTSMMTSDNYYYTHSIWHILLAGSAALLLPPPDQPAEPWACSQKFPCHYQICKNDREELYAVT", "log2 fold change": "-0.033 (inactive)"},
      {"target": "WEE1 (UniProt P30291)", "log2 fold change": "0.182 (inactive)"},
      {"target": "UNC119B (UniProt A6NIH7)", "log2 fold change": "0.16 (inactive)"},
      {"target": "TRIM4 (UniProt Q9C037)", "log2 fold change": "0.111 (inactive)"},
      {"target": "UBIAD1 (UniProt Q9Y5Z9)", "log2 fold change": "0.074 (inactive)"},
      {"target": "USP48 isoform 8 (UniProt Q86UV5)", "log2 fold change": "-0.097 (inactive)"},
      {"target": "TMEM164 (UniProt Q5U3C3)", "log2 fold change": "0.023 (inactive)"},
      {"target": "UFM1 isoform 2 (UniProt P61960)", "log2 fold change": "-0.009 (inactive)"},
      {"target": "TUT4 (UniProt Q5TAX3)", "log2 fold change": "-0.153 (inactive)"},
      {"target": "UBAP2L (UniProt F8W726)", "log2 fold change": "0.151 (inactive)"},
      {"target": "TMEM41A (UniProt Q96HV5)", "log2 fold change": "-0.008 (inactive)"},
      {"target": "TMEM184C (UniProt Q9NVA4)", "sequence (Q9NVA4 whole entry, looked up)": "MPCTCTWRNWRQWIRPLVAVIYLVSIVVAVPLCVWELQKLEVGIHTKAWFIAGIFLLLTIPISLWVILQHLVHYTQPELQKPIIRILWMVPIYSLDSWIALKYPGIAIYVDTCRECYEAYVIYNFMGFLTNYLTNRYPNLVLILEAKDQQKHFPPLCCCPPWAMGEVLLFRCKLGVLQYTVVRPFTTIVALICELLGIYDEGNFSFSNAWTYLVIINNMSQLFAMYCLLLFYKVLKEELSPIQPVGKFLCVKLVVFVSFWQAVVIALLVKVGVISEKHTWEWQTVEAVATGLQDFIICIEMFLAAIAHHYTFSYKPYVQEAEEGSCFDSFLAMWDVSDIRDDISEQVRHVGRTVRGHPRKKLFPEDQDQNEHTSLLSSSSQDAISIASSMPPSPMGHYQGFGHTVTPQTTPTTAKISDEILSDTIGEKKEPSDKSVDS", "log2 fold change": "-0.007 (inactive)"},
      {"target": "XIAP (UniProt P98170)", "log2 fold change": "0.366 (inactive)"},
      {"target": "TMEM106B (UniProt Q9NUM4)", "sequence (Q9NUM4 whole entry, looked up)": "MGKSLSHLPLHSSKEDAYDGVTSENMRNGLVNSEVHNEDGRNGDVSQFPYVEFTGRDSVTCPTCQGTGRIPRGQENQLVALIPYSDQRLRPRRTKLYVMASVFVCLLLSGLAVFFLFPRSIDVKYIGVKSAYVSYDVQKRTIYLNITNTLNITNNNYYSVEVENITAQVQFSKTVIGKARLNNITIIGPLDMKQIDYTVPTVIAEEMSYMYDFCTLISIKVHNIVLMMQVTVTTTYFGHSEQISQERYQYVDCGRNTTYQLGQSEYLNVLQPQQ", "log2 fold change": "-0.015 (inactive)"},
      {"target": "TXNL4B (UniProt Q9NX01)", "log2 fold change": "0.003 (inactive)"},
      {"target": "UBE2S (UniProt Q16763)", "sequence (Q16763 whole entry, looked up)": "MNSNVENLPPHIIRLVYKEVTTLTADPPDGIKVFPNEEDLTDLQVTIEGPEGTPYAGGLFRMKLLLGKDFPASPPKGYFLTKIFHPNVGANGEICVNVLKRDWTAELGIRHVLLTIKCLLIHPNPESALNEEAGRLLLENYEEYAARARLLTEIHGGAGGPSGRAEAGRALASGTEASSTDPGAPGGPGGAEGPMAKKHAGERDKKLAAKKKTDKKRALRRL", "log2 fold change": "-0.008 (inactive)"},
      {"target": "VKORC1 (UniProt Q9BQB6)", "sequence (Q9BQB6 whole entry, looked up)": "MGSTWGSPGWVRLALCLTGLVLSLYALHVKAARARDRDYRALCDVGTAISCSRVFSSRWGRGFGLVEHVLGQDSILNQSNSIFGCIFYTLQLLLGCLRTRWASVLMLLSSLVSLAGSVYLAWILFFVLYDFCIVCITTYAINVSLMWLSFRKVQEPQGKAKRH", "log2 fold change": "-0.008 (inactive)"},
      {"target": "TMEM161A (UniProt Q9NX61)", "log2 fold change": "-0.157 (inactive)"},
      {"target": "VWA3B isoform 6 (UniProt Q502W6)", "sequence (Q502W6 whole entry, looked up)": "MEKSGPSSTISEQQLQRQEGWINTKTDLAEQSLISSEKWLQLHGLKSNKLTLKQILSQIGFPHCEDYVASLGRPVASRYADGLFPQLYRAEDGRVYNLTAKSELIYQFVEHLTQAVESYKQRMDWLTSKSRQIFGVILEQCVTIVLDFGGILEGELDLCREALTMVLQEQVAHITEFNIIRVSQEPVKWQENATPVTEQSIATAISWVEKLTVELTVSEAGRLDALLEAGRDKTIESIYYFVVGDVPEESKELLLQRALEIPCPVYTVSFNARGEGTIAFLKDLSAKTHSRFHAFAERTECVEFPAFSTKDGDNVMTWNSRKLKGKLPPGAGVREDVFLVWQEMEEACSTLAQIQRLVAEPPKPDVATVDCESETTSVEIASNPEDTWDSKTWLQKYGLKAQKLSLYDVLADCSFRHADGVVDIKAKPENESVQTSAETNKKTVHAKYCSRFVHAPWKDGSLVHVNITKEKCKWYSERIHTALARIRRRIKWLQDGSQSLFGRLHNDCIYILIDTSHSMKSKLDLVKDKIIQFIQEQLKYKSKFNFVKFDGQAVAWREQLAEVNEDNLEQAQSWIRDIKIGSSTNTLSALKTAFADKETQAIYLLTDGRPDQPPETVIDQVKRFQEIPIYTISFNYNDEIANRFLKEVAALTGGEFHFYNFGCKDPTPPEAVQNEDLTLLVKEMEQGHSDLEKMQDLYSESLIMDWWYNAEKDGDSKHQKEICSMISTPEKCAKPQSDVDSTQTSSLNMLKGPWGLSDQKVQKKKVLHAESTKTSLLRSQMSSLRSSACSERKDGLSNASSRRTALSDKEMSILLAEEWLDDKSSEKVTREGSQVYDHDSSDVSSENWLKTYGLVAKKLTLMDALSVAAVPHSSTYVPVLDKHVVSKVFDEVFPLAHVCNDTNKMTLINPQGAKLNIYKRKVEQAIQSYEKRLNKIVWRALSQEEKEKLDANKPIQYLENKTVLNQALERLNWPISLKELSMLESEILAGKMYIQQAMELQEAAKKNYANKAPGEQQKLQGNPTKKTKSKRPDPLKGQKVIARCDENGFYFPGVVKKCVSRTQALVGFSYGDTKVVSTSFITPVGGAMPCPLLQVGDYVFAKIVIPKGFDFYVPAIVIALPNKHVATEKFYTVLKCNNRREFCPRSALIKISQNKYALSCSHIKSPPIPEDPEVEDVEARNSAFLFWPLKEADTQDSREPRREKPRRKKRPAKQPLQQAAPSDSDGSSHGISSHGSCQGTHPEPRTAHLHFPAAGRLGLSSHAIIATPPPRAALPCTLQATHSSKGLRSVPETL", "log2 fold change": "-0.128 (inactive)"},
      {"target": "VPS37A (UniProt Q8NEZ2)", "log2 fold change": "-0.134 (inactive)"},
      {"target": "TTI1 (UniProt O43156)", "log2 fold change": "-0.036 (inactive)"},
      {"target": "UBE2Q1 (UniProt Q7Z7E8)", "log2 fold change": "-0.134 (inactive)"},
      {"target": "TRABD (UniProt Q9H4I3)", "sequence (Q9H4I3 whole entry, looked up)": "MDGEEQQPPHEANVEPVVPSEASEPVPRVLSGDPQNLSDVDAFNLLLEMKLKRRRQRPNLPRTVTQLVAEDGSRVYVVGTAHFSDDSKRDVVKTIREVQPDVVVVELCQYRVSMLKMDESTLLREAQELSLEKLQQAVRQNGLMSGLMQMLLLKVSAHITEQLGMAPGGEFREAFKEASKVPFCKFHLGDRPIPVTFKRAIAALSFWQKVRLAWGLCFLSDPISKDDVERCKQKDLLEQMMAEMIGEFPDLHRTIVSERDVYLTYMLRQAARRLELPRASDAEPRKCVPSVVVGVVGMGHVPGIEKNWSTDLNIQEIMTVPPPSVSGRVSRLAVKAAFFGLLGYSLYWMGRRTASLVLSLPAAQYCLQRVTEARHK", "log2 fold change": "0.185 (inactive)"},
      {"target": "UBXN10 (UniProt Q96LJ8)", "sequence (Q96LJ8 whole entry, looked up)": "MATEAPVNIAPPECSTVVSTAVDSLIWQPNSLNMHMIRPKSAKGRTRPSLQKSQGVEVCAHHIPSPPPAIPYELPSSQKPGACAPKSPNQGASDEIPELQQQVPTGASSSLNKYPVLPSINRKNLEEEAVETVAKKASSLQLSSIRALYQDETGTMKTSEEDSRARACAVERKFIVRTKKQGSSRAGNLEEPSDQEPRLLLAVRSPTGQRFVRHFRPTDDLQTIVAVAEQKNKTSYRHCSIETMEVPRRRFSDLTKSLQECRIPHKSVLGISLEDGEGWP", "log2 fold change": "-0.085 (inactive)"},
      {"target": "TMEM219 (UniProt Q86XT9)", "log2 fold change": "-0.243 (inactive)"}
    ]},
    {"compound": "Cc1nc(Nc2n[nH]c3c2CN(C(=O)N[C@H](CN(C)C)c2ccccc2)C3(C)C)c2sccc2n1", "assay": "log2 fold change, soluble protein after heating vs DMSO (PISA); higher = thermal stabilisation; K562 cells, 10 uM, 30 min; active = over 0.2 and 3.5 SD of the protein, either way, in both replicates (recomputed)", "method_in_brief": "as §1", "values": [
      {"target": "TRIM44 (UniProt Q96DX7)", "log2 fold change": "-0.023 (inactive)"},
      {"target": "TRIM23 (UniProt P36406)", "log2 fold change": "0.001 (inactive)"},
      {"target": "VPS28 (UniProt Q9UK41)", "log2 fold change": "-0.063 (inactive)"},
      {"target": "UBE2D1 (UniProt P51668)", "log2 fold change": "0.046 (inactive)"},
      {"target": "TMEM268 isoform 3 (UniProt Q5VZI3)", "log2 fold change": "-0.005 (inactive)"},
      {"target": "WASHC2A (UniProt Q641Q2)", "log2 fold change": "-0.039 (inactive)"},
      {"target": "TMEM179B (UniProt Q7Z7N9)", "log2 fold change": "-0.018 (inactive)"},
      {"target": "UBE4B isoform 4 (UniProt O95155)", "log2 fold change": "-0.011 (inactive)"},
      {"target": "TRAPPC6B (UniProt Q86SZ2)", "log2 fold change": "-0.027 (inactive)"},
      {"target": "TMEM9B (UniProt Q9NQ34)", "log2 fold change": "0.009 (inactive)"},
      {"target": "TSPAN13 (UniProt O95857)", "log2 fold change": "-0.035 (inactive)"},
      {"target": "TMEM8A (UniProt Q9HCN3)", "log2 fold change": "0.071 (inactive)"},
      {"target": "WEE1 (UniProt P30291)", "log2 fold change": "-0.905 (active)"},
      {"target": "UNC119B (UniProt A6NIH7)", "log2 fold change": "-0.077 (inactive)"},
      {"target": "TRIM4 (UniProt Q9C037)", "log2 fold change": "0.101 (inactive)"},
      {"target": "UBIAD1 (UniProt Q9Y5Z9)", "log2 fold change": "0.004 (inactive)"},
      {"target": "USP48 isoform 8 (UniProt Q86UV5)", "log2 fold change": "-0.362 (inactive)"},
      {"target": "TMEM164 (UniProt Q5U3C3)", "log2 fold change": "-0.021 (inactive)"},
      {"target": "UFM1 isoform 2 (UniProt P61960)", "log2 fold change": "0.023 (inactive)"},
      {"target": "TUT4 (UniProt Q5TAX3)", "log2 fold change": "0.01 (inactive)"},
      {"target": "UBAP2L (UniProt F8W726)", "log2 fold change": "0.063 (inactive)"},
      {"target": "TMEM41A (UniProt Q96HV5)", "log2 fold change": "-0.01 (inactive)"},
      {"target": "TMEM184C (UniProt Q9NVA4)", "log2 fold change": "-0.047 (inactive)"},
      {"target": "XIAP (UniProt P98170)", "log2 fold change": "0.061 (inactive)"},
      {"target": "TMEM106B (UniProt Q9NUM4)", "log2 fold change": "0.02 (inactive)"},
      {"target": "TXNL4B (UniProt Q9NX01)", "log2 fold change": "-0.041 (inactive)"},
      {"target": "UBE2S (UniProt Q16763)", "log2 fold change": "-0.017 (inactive)"},
      {"target": "VKORC1 (UniProt Q9BQB6)", "log2 fold change": "0.013 (inactive)"},
      {"target": "TMEM161A (UniProt Q9NX61)", "log2 fold change": "0.023 (inactive)"},
      {"target": "VWA3B isoform 6 (UniProt Q502W6)", "log2 fold change": "0.075 (inactive)"},
      {"target": "VPS37A (UniProt Q8NEZ2)", "log2 fold change": "-0.27 (inactive)"},
      {"target": "TTI1 (UniProt O43156)", "log2 fold change": "-0.102 (inactive)"},
      {"target": "UBE2Q1 (UniProt Q7Z7E8)", "log2 fold change": "-0.103 (inactive)"},
      {"target": "TRABD (UniProt Q9H4I3)", "log2 fold change": "0.02 (inactive)"},
      {"target": "UBXN10 (UniProt Q96LJ8)", "log2 fold change": "0.141 (inactive)"},
      {"target": "TMEM219 (UniProt Q86XT9)", "log2 fold change": "0.216 (inactive)"}
    ]}
  ]
}
